Experimental data as given in PubChem BioAssay (Tox21).
Where “and” joins values, the source holds several entries; their conditions need not be identical. Equal entries are not always repeated. Records with an inconclusive call do not appear. Entries that show only a call come without a potency. Some structures have more than one record in an assay (separate samples or runs), and their calls can disagree. Calls of active or inactive are those of the source. Calls follow the shape of the dose curve; as a rule, active = well fitted cell-killing curve with a large enough effect in the repeat runs; inconclusive = weak or mixed curves, or effect the other way; inactive = no such curve, though single readings can be large or run the other way.

Assay: qHTS assay to identify small molecule agonists of the estrogen receptor alpha (ER-alpha) signaling pathway in the presence of an antagonist - cell viability counter screen (AID 1259386); also: nearly all actives have a fitted effect of over 30% in size
Conditions: VM7Luc4E2 viability, CellTiter-Fluor fluorescence, 22 h; series mostly up to 92.4 µM
From the text: National Center for Advancing Translational Sciences [NCATS]
NIH Chemical Genomics Center [NCGC]
U.S. Environmental Protection Agency [EPA]
National Institutes of Environmental Health Sciences [NIEHS]
National Toxicology Program [NTP]
U.S. Food and Drug Administration [FDA]
Estrogen receptor (ER), a member of nuclear hormone receptor plays an important role in development, metabolic homeostasis and reproduction. Two subtypes of ER, ER-alpha and ER-beta, have similar expression patterns with some uniqueness in both types. Endocrine disrupting chemicals (EDCs) and their interactions with steroid hormone receptors like ER causes disruption of normal endocrine function. Therefore, it is important to understand the effect of environmental chemicals in ER signaling pathway. For identifying ER agonists, VM7Luc4E2 cell line has been used in the current assay.
VM7Luc4E2 cell line (provided by Denison MS, University of California) endogenously expresses full-length ER-alpha and is stably transfected with a plasmid containing four estrogen responsive elements (ERE) upstream of a luciferase reporter gene. This current screening for measuring luciferase reporter gene activity using VM7Luc4E2 cells against Tox21 10K library collection is a confirmation study on agonist mode screening in presence of ER-antagonist (ICI-182,780) at 10.0nM final concentration. The cytotoxicity of the compounds was tested in parallel by measuring the cell viability using CellTiter-Fluor assay system (Promega, Madison, WI) in the same wells.
Tox21 Assay Protocol Summary:
VM7Luc4E2 cells were cultured in phenol red free assay medium containing 10% charcoal stripped FBS for 5 days prior to the assay. The cells were dispensed at 4,000 cells in 4uL of assay medium per well into white wall/solid-bottom 1536-well plates (Corning Life Sciences, Corning, NY) using a Multidrop Combi (Thermo Fisher Scientific Inc., Waltham, MA) dispenser. After the assay plates were incubated at 37C and 5% CO2 for 24hr, 1uL of 10.0nM (final concentration) ICI-182,780 or assay buffer was added using two separate tips of Flying Reagent Dispenser (FRD, Aurora Discovery, San Diego, CA). Then 23nL of compounds dissolved in DMSO at 15 concentrations and positive controls or DMSO only was transferred to the assay plates by a Pintool station (Wako, San Diego, CA). The assay plates were incubated at 37C and 5% CO2 for 22hr. After 21hr incubation at 37C, 1uL/well CellTiter-Fluor reagent (Promega Corporation, Madison, WI) was added to each well using FRD and after 1hr incubation at 37C and 5% CO2, the fluorescence signal was measured on ViewLux plate reader (PerkinElmer, Shelton, CT).
Potency is read from the fitted curve at half-maximal effect.

**Q.** With `O=C1OC2(c3ccccc31)c1cc(Br)c(O)c(Br)c1Oc1c2cc(Br)c(O)c1Br` as the compound, how does the Potency read?
**A.** The Potency was 11 µM (active) and 19.9 µM (active) and 10.6 µM (active).

**Q.** For `CNNCc1ccc(C(=O)NC(C)C)cc1`, which Potency is on record?
**A.** The Potency was “inactive”.

**Q.** Which Potency does the source give for `CC1(C)O[C@@H]2C[C@H]3[C@@H]4CCC5=CC(=O)C=C[C@]5(C)[C@@]4(F)[C@@H](O)C[C@]3(C)[C@]2(C(=O)CO)O1` here?
**A.** The Potency was “inactive”.

**Q.** Which Potency does the source give for `COc1ccc2cc(S(=O)(=O)N[C@H](CC(=O)N[C@H](Cc3ccc(CN4[C@H](C)CCC[C@@H]4C)cc3)C(=O)N(C)C(C)C)c3ccc4c(c3)OCO4)ccc2c1` here?
**A.** Its Potency is 36.5 µM (active).

**Q.** For `CCCCCCCCCCCC[N+](C)(C)Cc1ccccc1`, which Potency is on record?
**A.** Its Potency is 67.3 µM (active) and 74.5 µM (active) and inactive.

**Q.** For `CC(=O)C(=O)O`, which Potency is on record?
**A.** Its Potency is “inactive”.

**Q.** For `COc1ccc(C(Cl)=C(c2ccc(OC)cc2)c2ccc(OC)cc2)cc1`, which Potency is on record?
**A.** The Potency was “inactive”.

**Q.** For `CC1(C)S[C@@H]2[C@H](NC(=O)[C@H](N)c3ccccc3)C(=O)N2[C@H]1C(=O)O`, which Potency is on record?
**A.** The Potency was “inactive”.

**Q.** Which Potency does the source give for `CN1CCc2cccc3c2[C@H]1Cc1ccc(O)c(O)c1-3` here?
**A.** Its Potency is 49.1 µM (active) and 22.8 µM (active) and 26.6 µM (active).

**Q.** For `CCOc1ccc(NC(C)=O)cc1`, which Potency is on record?
**A.** The Potency was “inactive”.

**Q.** Which Potency does the source give for `COc1ccc(OC(F)(F)F)cc1CN[C@H]1CCCN[C@H]1c1ccccc1` here?
**A.** Its Potency is “inactive”.

**Q.** Which Potency does the source give for `CS(=O)(=O)OCCCCOS(C)(=O)=O` here?
**A.** The Potency was “inactive”.

**Q.** Which Potency does the source give for `C/C=C/C=C/C(=O)O` here?
**A.** Its Potency is “inactive”.

**Q.** Which Potency does the source give for `OC[C@H]1O[C@H](O[C@]2(CCl)O[C@H](CCl)[C@@H](O)[C@@H]2O)[C@H](O)[C@@H](O)[C@H]1Cl` here?
**A.** Its Potency is “inactive”.

**Q.** Which Potency does the source give for `CCCCCCCC(=O)OCC(COC(=O)CCCCCCC)OC(=O)CCCCCCC` here?
**A.** The Potency was “inactive”.

**Q.** Which Potency does the source give for `O=CC(=O)c1ccccc1` here?
**A.** The Potency was “inactive”.

**Q.** Which Potency does the source give for `NS(=O)(=O)O` here?
**A.** The Potency was “inactive”.

**Q.** For `CCCc1cc(=O)[nH]c(=S)[nH]1`, which Potency is on record?
**A.** The Potency was “inactive”.

**Q.** With `O=C1NS(=O)(=O)c2ccccc21` as the compound, how does the Potency read?
**A.** Its Potency is “inactive”.

**Q.** With `CCCCNC(=O)NS(=O)(=O)c1ccc(C)cc1` as the compound, how does the Potency read?
**A.** The Potency was “inactive”.

**Q.** For `CCCCC1(COC(=O)CCC(=O)O)C(=O)N(c2ccccc2)N(c2ccccc2)C1=O`, which Potency is on record?
**A.** Its Potency is “inactive”.

**Q.** For `CCN(Cc1c(F)cccc1Cl)c1c([N+](=O)[O-])cc(C(F)(F)F)cc1[N+](=O)[O-]`, which Potency is on record?
**A.** The Potency was “inactive”.

**Q.** For `CCCC[P+](CCCC)(CCCC)CCCC`, which Potency is on record?
**A.** The Potency was “inactive”.

**Q.** For `F[B-](F)(F)F`, which Potency is on record?
**A.** Its Potency is “inactive”.

**Q.** For `CCN(CC)C(=O)c1cccc(C)c1`, which Potency is on record?
**A.** Its Potency is “inactive”.

**Q.** For `Cc1ccc(S(=O)(=O)O)cc1`, which Potency is on record?
**A.** Its Potency is “inactive”.

**Q.** With `Cn1c(=O)c2c(ncn2C)n(C)c1=O` as the compound, how does the Potency read?
**A.** The Potency was 61.9 µM (active) and inactive.

**Q.** With `O=C(O)CC(O)C(=O)O` (stereo not given) as the compound, how does the Potency read?
**A.** The Potency was “inactive”.

**Q.** For `CCCCCCCCCCCCCCCC[N+](C)(C)Cc1ccccc1`, which Potency is on record?
**A.** Its Potency is “inactive”.

**Q.** Which Potency does the source give for `O=c1[nH]cnc2c1ncn2[C@H]1CC[C@@H](CO)O1` here?
**A.** The Potency was “inactive”.

**Q.** For `CC12CCC(CC1)C(C)(C)O2`, which Potency is on record?
**A.** The Potency was “inactive”.

**Q.** Which Potency does the source give for `C=C(C)C(=O)OCC(C)O` (stereo not given) here?
**A.** The Potency was “inactive”.

**Q.** For `Nc1ccc(S(N)(=O)=O)cc1`, which Potency is on record?
**A.** The Potency was “inactive”.

**Q.** With `CC(=O)CC(c1ccccc1)c1c(O)c2ccccc2oc1=O` (stereo not given) as the compound, how does the Potency read?
**A.** The Potency was “inactive”.

**Q.** Which Potency does the source give for `CCCCOC(=O)c1ccc(O)cc1` here?
**A.** Its Potency is “inactive”.

**Q.** Which Potency does the source give for `C1CCC(C(CC2CCCCN2)C2CCCCC2)CC1` (stereo not given) here?
**A.** Its Potency is “inactive”.

**Q.** Which Potency does the source give for `CCc1nc(N)nc(N)c1-c1ccc(Cl)cc1` here?
**A.** Its Potency is “inactive”.

**Q.** Which Potency does the source give for `Cc1cc(=O)oc2cc(O)ccc12` here?
**A.** Its Potency is “inactive”.

**Q.** For `O=C(Nc1ncc([N+](=O)[O-])s1)c1cccs1`, which Potency is on record?
**A.** Its Potency is 26.6 µM (active).

**Q.** For `CN(C)CCOC(c1ccccc1)c1ccccc1`, which Potency is on record?
**A.** Its Potency is “inactive”.
